# Test results published in PubChem BioAssay (NCATS).
# Inconclusive results are not listed. Values without a mark were called inactive. The source made the active and inactive calls. The call rests on the fitted dose curve; in most records, active means well fitted cell-killing curve with a large enough effect; inconclusive means small, poorly fitted or top-dose-only effect, or effect the other way; inactive means flat fitted curve, though single readings scatter.
# Test system: CAOV3
# Experiment: Primary qHTS to identify gynecologic anti-cancer compounds using libraries of approved drugs and bioactive compounds (AID 1345084); further: nearly all actives have a fitted effect of over 55% in size
# Conditions: Gynecologic cancer cell panel viability, ATPlite luminescence, 48 h; series mostly up to 57.5 µM; activity change, negative = cytotoxicity: at the top concentration
# Description: National Center for Advancing Translational Sciences [NCATS] Assay Overview: Chemotherapeutic drug responses vary from cancer to cancer and from patient to patient. These variations could be caused by a number of factors including patient genomic background, tumor mutations, tumor heterogeneity, and aspects of drug treatment. Chemotherapeutic drug resistance is also a common issue and can lead to ineffective treatment and patient death. Here we have profiled the cell killing effects of thousands of compounds to characterize the responses in three gynecological cancers, identify cancer-selective compounds, and understand the diversity of responses to these compounds from pan-cancer suppressors to single cell line selective compounds. In this assay, we screened a 7,914 compound drug library that included approved drug and bioactive compounds in six ovarian, three cervical, and […] placental cancer cell lines using the ATPlite assay for cell viability. […] The cervical cancer cell lines included HeLa, Ca Ski, and C-33 A. The placental cancer cell lines included JEG-3. HEK 293T cells were used as the control cell line to determine the selectivity index. ATPlite is a luminescence based assay reliant on the conversion of a luciferase substrate to light in the presence of ATP. As a cytotoxic compound will suppress growth and decrease the number of cells, the concentration of ATP will decrease, and less light signal will be detected in the well.
# Assay Protocol Summary: 1,000 cells in 4 uL of media were dispensed into white, solid bottom 1536-well plates using a Multidrop Combi (Thermo Scientific). The Assay plates were incubated for 16 hours at 37 C with 5% CO2 in assay plates, followed by the addition of 23 nL of DMSO or drug dissolved in DMSO. Each compound was assayed in five concentrations (0.092, 0.46, 2.3, 11.5, and 57.5 uM), using the automated Wako 1536 Pin Tool workstation and incubated at 37 C with 5% CO2 48 hours. 4 uL of ATPlite, the ATP monitoring reagent, was then added to the each well of the assay plates using the Multidrop Combi reagent dispenser followed by incubation for 15 minutes at room temperature. The resulting luminescence was measured using the ViewLux plate reader.
# On the % scale 0 is the no-effect control and ±100 the full control effect; potency means the concentration at half of the fitted maximal effect.
SMILES,"activity change, negative = cytotoxicity",Potency
C/C=C/[C@@H]1C=C[C@@H]2C[C@H](C)CC[C@H]2[C@]1(C)/C(O)=C1/C(=O)[C@@H](CO)N(C)C1=O,18.1% [at 38.5 µM],
CN(C)C(=O)Nc1cc(-c2ccccc2)ccc1N(C)C,-0.193%,
CC(C)(N)c1ncc(-c2ccc(OC(F)(F)F)cc2)[nH]1,1.93%,
Clc1ccc(Cn2c(Cc3ccccc3)nc3ccccc32)cc1,-3.09%,
Fc1ccc(N2CCN(CCC3OCCc4ccccc43)CC2)cc1 (stereo not given),16.5%,
Cc1c(C(=O)NCc2cccnc2)nn(-c2ccc(Cl)cc2Cl)c1-c1ccc(Cl)cc1,3.18%,
O=C(O)c1ccc(S(=O)(=O)N(Cc2ccc(OC(F)(F)F)cc2)c2ncc(C(F)(F)F)cc2Cl)cc1,14.6%,
C=C[C@@]12COC(=O)C(=C)[C@@H]1[C@@H](O)[C@H](C(=C)C(=O)OC)[C@@H](O)C2,-0.64% [at 38.5 µM],
CCC(CC)C(=O)OC12C(OC(=O)C(C)C)C(C)C3(O)C(C=C(CO)CC4(O)C(=O)C(C)=CC43)C1C2(C)C (stereo not given),-1.57% [at 25.3 µM],
CCC(C)/C=C(C)/C=C/C1=CC2=C(Cl)C(=O)C(C)(OC(C)=O)C(=O)C2(O)C(OC)O1 (stereo not given),6.77% [at 25.3 µM],
CC1(C)CC[C@]2(C(=O)O[C@@H]3O[C@H](CO)[C@@H](O)[C@H](O)[C@H]3O)CC[C@]3(C)C(=CCC4[C@@]5(C)CC[C@H](O[C@@H]6O[C@H](C(=O)O)[C@H](O)[C@H](O)[C@H]6O)C(C)(C)C5CC[C@]43C)[C@@H]2C1 (stereo not given in full),2.7% [at 25.3 µM],
COc1cccc(CN(C(=O)CC(C)(C)C)[C@H]2C[C@H](C(=O)N3CCNCC3)N(Cc3ccc4c(c3)OCO4)C2)c1,9.25%,
Cc1cc(C)nc(SCC(=O)Nc2ncc(Cc3cccc4ccccc34)s2)n1,20.8%,
O=c1[nH]c2ccccc2n1CCN1CCN(c2cccc(C(F)(F)F)c2)CC1,6.27%,
O=C(O)c1ccc(N2C(=O)/C(=C/c3ccc(-c4ccc([N+](=O)[O-])cc4)o3)C=C2c2ccccc2)cc1,-23.4%,
CC1(C)OC[C@H](NC(=O)Nc2ccc(Br)cc2Br)[C@H](c2ccccc2)O1,1.79%,
COc1cc(OC)c2c(=O)[nH]c(-c3cc(C)c(OCCO)c(C)c3)nc2c1,-24%,
CC(C)S(=O)(=O)c1ccc2nccc(Nc3ccc4scnc4c3)c2c1,-3.4%,
C=C(C)C(=O)O[C@H]1[C@H]2C(=C)C(=O)O[C@@H]2/C=C(\CO)CC/C=C(/C=O)[C@@H]1O,-19% [at 38.5 µM],
Cc1cc(-c2cnc(N)c3c(-c4ccc5scnc5c4)csc23)n(C)n1,-13.7%,

SMILES,"activity change, negative = cytotoxicity",Potency
Cc1ccc(S(=O)(=O)NCc2ccc(C(=O)NCCN(Cc3ccccc3)C(C)C)cc2)cc1,-0.925%,
COc1cc2ncnc(Nc3ccc(F)c(Cl)c3)c2cc1O,-1.98%,
CCC(C)CNCC(=O)N1CCc2sccc2C1COc1cccc(C)c1 (stereo not given),-14.1%,
COC1CCN(C(=O)c2cc(Cc3n[nH]c(=O)c4ccccc34)ccc2F)CC1,-22.9%,
CCC(CC)(NC(=O)C(C)C)C(=O)N[C@@H](CCCN=C(N)N)C(=O)NC1(C(=O)NC(c2ccc(F)cc2)c2ccc(F)cc2)CCCC1,0.127%,
CCc1ccc(-c2nc(CSCC(=O)NCCc3ccccc3)c(C)o2)cc1,10.3%,
CC(C)Oc1ccc(-c2cnc3c(-c4ccnc5ccccc45)cnn3c2)cc1,-9%,
C=CC(=O)Nc1cc(-n2c(=O)ccc3cnc4ccc(-c5ccc(NS(C)(=O)=O)cc5)cc4c32)ccc1C,-0.7%,
CCC[C@H](N[C@H]1CCc2cc(F)cc(F)c2C1)C(=O)Nc1cn(C(C)(C)CNCC(C)(C)C)cn1,6.55%,
Cc1cc(C)cc(-c2cnc3cc(Cl)c(-c4cccc(O)c4)cc3c2OCCCN)c1,10.9%,
COc1cc2c(cc1NS(=O)(=O)c1ccc(Br)cc1C)n(C)c(=O)n2C,,3.55 µM (active)
CC(C)c1cc(-c2ccc(F)c3ccccc23)nc(N)n1,4.05%,
Cc1ccc(NC(=O)c2ccc(CN3CCNCC3)cc2)cc1Nc1nccc(-c2cccnc2)n1,,22.4 µM (active)
C=C(C(=O)OC[C@H]1O[C@@H](OC(=O)/C=C/c2ccccc2)[C@H](O)[C@@H](O)[C@@H]1O)C(O)CO (stereo not given in full),-7.01% [at 25.3 µM],
COc1cc2ncc(-c3ccccc3)nc2cc1OC,-24.3%,
NC(=O)N1CCC(CC(=O)N2CCC(C3c4ncc(Br)cc4CCc4cc(Cl)cc(Br)c43)CC2)CC1 (stereo not given),1.75%,
O=C(NCCCN1CCC2(CC1)OCc1ccccc12)[C@H]1CCCN1Cc1ccccc1,-9.96%,
Cc1[nH]c2ccccc2c1CCNC(=O)c1cccs1,-1.28%,
C=C1C(=O)O[C@H]2/C=C(/C)[C@@H](OC(C)=O)C/C=C(\C)C[C@@H](OC(=O)/C(=C/C)COC(=O)/C(=C/C)CO)[C@@H]12,,8.91 µM (active)
O=C1c2ccc(Nc3ccc(F)cc3F)cc2CCc2ccc(OCC(O)CO)cc21 (stereo not given),-2.04%,
